Laboratory results published in PubChem BioAssay (Tox21).
Results filed as inconclusive are left out. Values without a mark were called inactive. Active and inactive are the calls of the source. Unless noted, calls follow the shape of the full dose curve.

What follows are compounds tested on thyroid hormone receptor (rat, GH3 cells) (assay: qHTS assay to identify small molecule agonists of the thyroid receptor (TR) signaling pathway (AID 743066)). Settings: GH3.TRE-Luc cells, TR agonist luciferase, 24 h; series mostly up to 83.9 µM; activation: at the top concentration.
% is scaled to controls: 0 for no effect and ±100 for the full control effect.

SMILES	activation	outcome
NC(=O)Nc1ccccc1	-0.141%	
CCCc1cc(C(N)=S)ccn1	-0.228%	
CC(C(=O)O)c1ccc(CC2CCCC2=O)cc1 (stereo not given)	0.355%	
CC(C)(C)NCCNC(C)(C)C	0.758%	
C=C1CC[C@H]2C[C@@H]1C2(C)C	1.22%	
OCCCC1CCCCC1	-0.542%	
CCN1CCC[C@H]1CNC(=O)c1c(O)c(Cl)cc(Cl)c1OC	1.94%	
COCCCOCCCOC	0.0686%	
CC(=O)Nc1ccc(S(N)(=O)=O)cc1	0.0643%	
CN1CCC(=C2c3ccccc3CC(=O)c3sccc32)CC1	-5.67%	
Cc1ccc(C#N)cc1	-0.0868%	
N=c1nc(N2CCCCC2)cc(N)n1O	-0.0975%	
CC(C)c1cc2c(cc1S(=O)(=O)O)[C@@]1(C)CCC[C@@](C)(C(=O)O)[C@@H]1CC2	3.9%	
Nc1ccc(S(=O)(=O)Nc2ccnn2-c2ccccc2)cc1	1.42% [at 39.4 µM]	
CO[Si](CCCOCC1CO1)(OC)OC (stereo not given)		inactive
Nc1cc(=O)[nH]c(N)n1	1.18%	
CCN(CC)CCNC(=O)c1cc(S(C)(=O)=O)ccc1OC	0.604% [at 39.4 µM]	
Cc1cc2c(cc1S(N)(=O)=O)S(=O)(=O)CCC2	0.169% [at 39.4 µM]	
CC/C=C\CCOC(C)=O	-0.615%	
Cc1cc(O)cc2c1O[C@](C)(CCC[C@H](C)CCC[C@H](C)CCCC(C)C)CC2		inactive

SMILES	activation	outcome
CC(C)(C)c1nnc(NS(=O)(=O)c2ccccc2)s1	-0.115%	
CS(=O)(=O)O	0.238% [at 95.2 µM]	
O=c1n(CCO)c(=O)n(CCO)c(=O)n1CCO		inactive
Cc1ccc(Cl)cc1Cl	-0.0277%	
CC(C[N+](C)(C)C)OC(N)=O (stereo not given)	-0.0165%	
Cc1nc2c([nH]1)c(=O)n(C)c(=O)n2Cc1ccco1	1.51%	
FC1(F)C(F)(F)C(F)(F)C2(F)C(F)(F)C(F)(F)C(F)(F)C(F)(F)C2(F)C1(F)F (stereo not given)	0.884%	
O=C1OC(=O)C2CCCCC12 (stereo not given)	-0.133%	
CCCCC(CC)COC(=O)c1ccccc1O (stereo not given)	0.921%	
CC1(C)C(O)C(C)(C)C1O (stereo not given)	0.941%	
CC(=O)OCC(CCn1cnc2cnc(N)nc21)COC(C)=O	1.02%	
CC(C)NC(=O)NC(C)C	-0.699%	
O=C(O)COc1nn(Cc2ccccc2)c2ccccc12	0.391%	
CN1C(=O)N(C)C(O)C1O (stereo not given)	0.939%	
O=C1CCCN1C1CCCCC1	0.528%	
CCn1ccnc1CC1COc2ccccc2O1 (stereo not given)	0.14%	
N[C@H]1CN(c2c(F)cc3c(=O)c(C(=O)O)cn(C4C[C@H]4F)c3c2Cl)CC12CC2 (stereo not given in full)	1.35%	
CCCCCSCCCCC	-0.418%	
ClC(Cl)(Br)Br	-0.262%	
N=C(N)c1ccc2cc(OC(=O)c3ccc(N=C(N)N)cc3)ccc2c1	0.861%	

The compounds below were run against Estrogen receptor (Homo sapiens) (UniProt P03372) (assay: qHTS assay to identify small molecule antagonists of the estrogen receptor alpha (ER-alpha) signaling pathway (AID 743069; active = well fitted curve in the direction sought with a large enough effect in the signal ratio in the repeat runs, not every such curve was filed as active; the % refers to the signal ratio)). Settings: HEK293 ER-alpha-UAS-bla, beta-lactamase ratio, antagonist mode; series mostly up to 69.4 µM; activity, negative = inhibition: at the top concentration.
Chain of Estrogen receptor (Homo sapiens) (P03372 whole entry, looked up): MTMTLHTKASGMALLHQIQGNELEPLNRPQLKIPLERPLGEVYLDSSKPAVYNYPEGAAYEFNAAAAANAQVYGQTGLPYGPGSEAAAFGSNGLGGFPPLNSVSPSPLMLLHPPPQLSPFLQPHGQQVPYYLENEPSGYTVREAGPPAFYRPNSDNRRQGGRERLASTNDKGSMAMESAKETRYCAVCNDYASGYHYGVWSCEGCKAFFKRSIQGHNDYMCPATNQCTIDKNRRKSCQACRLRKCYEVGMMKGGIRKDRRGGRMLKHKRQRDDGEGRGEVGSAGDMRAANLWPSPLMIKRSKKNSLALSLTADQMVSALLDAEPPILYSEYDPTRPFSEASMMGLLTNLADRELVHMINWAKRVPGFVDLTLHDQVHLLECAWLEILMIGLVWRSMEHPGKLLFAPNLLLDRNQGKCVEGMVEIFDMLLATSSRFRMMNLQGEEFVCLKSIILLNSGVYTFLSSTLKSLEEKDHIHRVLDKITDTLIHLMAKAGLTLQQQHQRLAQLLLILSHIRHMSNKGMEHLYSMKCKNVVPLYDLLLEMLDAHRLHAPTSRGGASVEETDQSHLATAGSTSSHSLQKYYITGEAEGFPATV
Procedure, shortened: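 Beta-lactamase FRET fluorescence is read after 2 hr at room temperature with LiveBLAzer B/G substrate. Before that, ER-alpha-bla HEK293 cells sit 4 hr after plating, then receive compound plus 17beta-estradiol and incubate 18 hr at 37C.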

SMILES	activity, negative = inhibition	outcome
NC(=O)Nc1ccccc1	-10.8%	
CCCc1cc(C(N)=S)ccn1	1.69%	
CC(C(=O)O)c1ccc(CC2CCCC2=O)cc1 (stereo not given)	3.48%	
CC(C)(C)NCCNC(C)(C)C	-16.4%	
C=C1CC[C@H]2C[C@@H]1C2(C)C	14%	
OCCCC1CCCCC1	-7.96%	
CCN1CCC[C@H]1CNC(=O)c1c(O)c(Cl)cc(Cl)c1OC	7.33%	
COCCCOCCCOC	13.2%	
CC(=O)Nc1ccc(S(N)(=O)=O)cc1	8.55%	
CN1CCC(=C2c3ccccc3CC(=O)c3sccc32)CC1	-10.2%	
Cc1ccc(C#N)cc1	-14%	
N=c1nc(N2CCCCC2)cc(N)n1O	9.32%	
CC(C)c1cc2c(cc1S(=O)(=O)O)[C@@]1(C)CCC[C@@](C)(C(=O)O)[C@@H]1CC2	8.02%	
Nc1ccc(S(=O)(=O)Nc2ccnn2-c2ccccc2)cc1	5.07% [at 32.6 µM]	
CO[Si](CCCOCC1CO1)(OC)OC (stereo not given)		inactive
Nc1cc(=O)[nH]c(N)n1	-10.5%	
CCN(CC)CCNC(=O)c1cc(S(C)(=O)=O)ccc1OC	-4.81% [at 32.6 µM]	
Cc1cc2c(cc1S(N)(=O)=O)S(=O)(=O)CCC2	5.89% [at 32.6 µM]	
CC/C=C\CCOC(C)=O	-3.56%	
Cc1cc(O)cc2c1O[C@](C)(CCC[C@H](C)CCC[C@H](C)CCCC(C)C)CC2		inactive

SMILES	activity, negative = inhibition	outcome
CC(C)(C)c1nnc(NS(=O)(=O)c2ccccc2)s1	-13.8%	
CS(=O)(=O)O	-5.22% [at 79.1 µM]	
O=c1n(CCO)c(=O)n(CCO)c(=O)n1CCO		inactive
Cc1ccc(Cl)cc1Cl	-9.03%	
CC(C[N+](C)(C)C)OC(N)=O (stereo not given)	6.91%	
Cc1nc2c([nH]1)c(=O)n(C)c(=O)n2Cc1ccco1	-14.2%	
FC1(F)C(F)(F)C(F)(F)C2(F)C(F)(F)C(F)(F)C(F)(F)C(F)(F)C2(F)C1(F)F (stereo not given)	-2.68%	
O=C1OC(=O)C2CCCCC12 (stereo not given)	-3.44%	
CCCCC(CC)COC(=O)c1ccccc1O (stereo not given)	-4.56%	
CC1(C)C(O)C(C)(C)C1O (stereo not given)	30.6%	
CC(=O)OCC(CCn1cnc2cnc(N)nc21)COC(C)=O	-6.62%	
CC(C)NC(=O)NC(C)C	29.9%	
O=C(O)COc1nn(Cc2ccccc2)c2ccccc12	-6.94%	
CN1C(=O)N(C)C(O)C1O (stereo not given)	58.2%	
O=C1CCCN1C1CCCCC1	37.6%	
CCn1ccnc1CC1COc2ccccc2O1 (stereo not given)	11.2%	
N[C@H]1CN(c2c(F)cc3c(=O)c(C(=O)O)cn(C4C[C@H]4F)c3c2Cl)CC12CC2 (stereo not given in full)	19.9%	
CCCCCSCCCCC	-8.08%	
ClC(Cl)(Br)Br	-8.62%	
N=C(N)c1ccc2cc(OC(=O)c3ccc(N=C(N)N)cc3)ccc2c1	4.37%	
